Experimental data taken from PubChem BioAssay (NCATS).
Inconclusive results are not listed. Values without a mark were called inactive. Activity calls are given as the source filed them. Calls come from the whole dose curve; as a rule, active = well fitted cell-killing curve with a large enough effect; inconclusive = small, poorly fitted or top-dose-only effect, or effect the other way; inactive = flat fitted curve, though single readings scatter.
% is set by controls: 0 for no effect and ±100 for the full control effect; potency is the fitted concentration of half-maximal effect.

Each compound was assayed on OV90 (assay: Primary qHTS to identify gynecologic anti-cancer compounds using libraries of approved drugs and bioactive compounds (AID 1345084; note: nearly all actives have a fitted effect of over 55% in size)). Settings: Gynecologic cancer cell panel viability, ATPlite luminescence, 48 h; series mostly up to 57.5 µM; activity change, negative = cytotoxicity: at the top concentration.
Outline: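 Cell viability after 48 h drug treatment, ATPlite luminescence readout; five doses.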
CCCC1(CCC)CCC2(CCN(CCCN(CC)CC)C2)CC1 was tested, and the Potency was 7.08 µM (active). With O=C(NCCCN1CCC2(CC1)OCc1ccccc12)[C@H]1CCCN1Cc1ccccc1 the “activity change, negative = cytotoxicity” value was -36.4%. CC(C)c1cc(-c2ccc(F)c3ccccc23)nc(N)n1 was tested, and the “activity change, negative = cytotoxicity” value was 13.8%. With CC(C)NCCCn1c(Sc2cc3c(cc2I)OCO3)nc2c(N)ncnc21 the Potency was 0.398 µM (active). For CC(=O)OC1CC2(C)C(CCC(C)C23Cc2c(O)cc(CO)c(C=O)c2O3)C(C)(C)C1O (stereo unspecified), the “activity change, negative = cytotoxicity” value was -0.53% [at 25.3 µM]. In the case of CC(C)Oc1ccc(-c2cnc3c(-c4ccnc5ccccc45)cnn3c2)cc1, the “activity change, negative = cytotoxicity” value is reported as 1.53%. In the case of Cc1[nH]c(/C=C2\C(=O)Nc3cc(-c4ccccc4)ccc32)c(C)c1CCC(=O)O, the “activity change, negative = cytotoxicity” value is reported as -1.49%. For CC(=O)N[C@H]1[C@H](O[C@H]2CC[C@@]3(C)C(CC[C@]4(C)C3CC=C3C5CC(C)(C)CC[C@]5(C(=O)O)C(O)C[C@]34C)C2(C)C)O[C@H](CO[C@@H]2O[C@H](C)[C@H](O)[C@H](O)[C@H]2O[C@@H]2OC[C@@H](O)[C@H](O)[C@H]2O)[C@@H](O)[C@@H]1O (stereo partly specified), the activity change, negative = cytotoxicity was 7.05% [at 11.6 µM]. In the case of Cc1cc(C)nc(SCC(=O)Nc2ncc(Cc3cccc4ccccc34)s2)n1, the “activity change, negative = cytotoxicity” value is reported as 1.76%. In the case of COc1cccc(CN(C(=O)CC(C)(C)C)[C@H]2C[C@H](C(=O)N3CCNCC3)N(Cc3ccc4c(c3)OCO4)C2)c1, the “activity change, negative = cytotoxicity” value is reported as -8.63%. Fc1ccc(N2CCN(CCC3OCCc4ccccc43)CC2)cc1 (stereo unspecified) was tested, and the “activity change, negative = cytotoxicity” value was 5.53%. With O=C(NCc1ccccc1)c1ccc2c(=O)n(-c3cccc(C(F)(F)F)c3)c(=S)[nH]c2c1 the “activity change, negative = cytotoxicity” value was 8.08%. For CN[C@@H]1[C@H](O[C@H]2[C@H](O[C@@H]3[C@@H](O)[C@H](O)[C@@H](N=C(N)N)[C@H](O)[C@H]3N=C(N)N)O[C@@H](C)[C@]2(O)CO)O[C@@H](CO)[C@H](O)[C@H]1O, the “activity change, negative = cytotoxicity” value was 15.3%. With CC1CCC(=O)CC(SCC(O)C(=O)O)CCC(=O)O1 (stereo unspecified) the “activity change, negative = cytotoxicity” value was -10.3%. C=C1CC[C@H]2C(=C)CC[C@H]3C(=C)C(=O)O[C@@H]3[C@@H]12 was tested, and the “activity change, negative = cytotoxicity” value was -2.17%. With C=C1C(=O)O[C@@H]2C=C(COC(C)=O)CC/C=C(\CO)CC[C@@H]12 the “activity change, negative = cytotoxicity” value was -5.38% [at 38.5 µM]. For CC(=O)OC1C(=O)C2C3OCC4=C3[C@@](C)(CC[C@@H]4O)CC[C@]2(C)[C@H]1C(C)C (stereo partly specified), the “activity change, negative = cytotoxicity” value was -1.15% [at 38.5 µM]. O=c1[nH]c2cccc(N3CCN(Cc4ccc(-c5ccccc5)cc4)CC3)c2o1 was tested, and the “activity change, negative = cytotoxicity” value was 0.332%. Cc1nc(Nc2ccc(F)cc2)nc(N2CCc3ccccc3C2C)c1C (stereo unspecified) was tested, and the “activity change, negative = cytotoxicity” value was -27.4%. C[C@@H](O[C@H]1OCCN(Cc2nn(P(=O)(O)O)c(=O)[nH]2)[C@H]1c1ccc(F)cc1)c1cc(C(F)(F)F)cc(C(F)(F)F)c1 was tested, and the “activity change, negative = cytotoxicity” value was -4.34% [at 25.3 µM]. In the case of COC(=O)C[C@H]1[C@]2(C)C3=C(C)[C@H](c4ccoc4)C[C@H]3O[C@@H]2[C@H](O)C2[C@](C)(C(=O)OC)C=CC(=O)[C@@]21C (stereo partly specified), the “activity change, negative = cytotoxicity” value is reported as -12.9% [at 25.3 µM]. In the case of CC(=O)c1ccc2c(c1)[C@H](NC(=O)c1ccc(F)c(Cl)c1)[C@H](O)C(C)(C)O2, the “activity change, negative = cytotoxicity” value is reported as -3.11%. CC1OC(OC2C(O)COC(O[C@@H]3[C@@H](O)[C@@H](O)[C@H](OC4C(OC(=O)[C@]56CCC(C)(C)CC5C5=CCC7[C@@]8(C)C[C@H](O)[C@H](OC9OC(CO)C(O)C(O)C9O)[C@@](C)(CO)C8[C@H](O)C[C@@]7(C)[C@]5(C)CC6)OCC(O)C4O)O[C@H]3C)C2O)C(O)C(O)C1O (stereo partly specified) showed an activity change, negative = cytotoxicity of 13.1% [at 6.55 µM]. CC(=O)O[C@@]12CO[C@@H]1C[C@H](O)[C@@]1(C)C(=O)[C@H](O)C3=C(C)[C@@H](OC(=O)[C@H](O)[C@@H](NC(=O)OC(C)(C)C)c4ccccc4)C[C@@](O)([C@@H](OC(=O)c4ccccc4)C12)C3(C)C (stereo partly specified) was tested, and the “activity change, negative = cytotoxicity” value was -26.8% [at 25.3 µM]. With Cc1c(C(=O)NCc2cccnc2)nn(-c2ccc(Cl)cc2Cl)c1-c1ccc(Cl)cc1 the “activity change, negative = cytotoxicity” value was -6.94%. For C=C1CCC[C@]2(C)CC/C(=C(/CO)C(=O)OC)C[C@@H]12, the “activity change, negative = cytotoxicity” value was 14.7%. CC/C(C)=C/C(=O)OC1C(OC2(C)CCC3C(C4C(C)CCC42)C3(C)C)OC(C)C(O)C1O (stereo unspecified) was tested, and the “activity change, negative = cytotoxicity” value was -22.3% [at 25.3 µM]. In the case of CC(C)[C@@H](c1ccc(C(F)(F)F)cc1CN(Cc1cc(C(F)(F)F)cc(C(F)(F)F)c1)c1nnn(C)n1)N1CCC(C(=O)O)CC1, the “activity change, negative = cytotoxicity” value is reported as 3.53%. In the case of O=C(O)c1ccc(S(=O)(=O)N(Cc2ccc(OC(F)(F)F)cc2)c2ncc(C(F)(F)F)cc2Cl)cc1, the “activity change, negative = cytotoxicity” value is reported as 12.9%. In the case of COc1ccc(OC)c(-c2ccc(NC(=O)c3ccncc3F)cc2)c1, the “activity change, negative = cytotoxicity” value is reported as 0.266%. In the case of C[C@H]1CC[C@@]2(OC1)O[C@H]1CC3C4CC[C@H]5C[C@@H](O)CC[C@]5(C)C4=CC(=O)[C@]3(C)[C@H]1[C@@H]2C (stereo partly specified), the “activity change, negative = cytotoxicity” value is reported as 10.8% [at 25.3 µM].
